The values that follow come from paper PMC7862700, “An all-to-all approach to the identification of sequence-specific readers for epigenetic DNA modifications on cytosine”.

Common to all, as to assay: DAPPL (digital affinity profiling via proximity ligation, sequencing); 10 mM Tris-HCl pH 7.5, 50 mM NaCl, 1 mM DTT, 4% glycerol, room temperature, 30 min; GST-TFs on glutathione beads, 16-mer random dsDNA library, 0.1% formaldehyde crosslink after washing; high values mean tight binding
One experiment addresses T1, FLI1 (Homo sapiens, UniProt Q01543 1-452).
T1 sequence: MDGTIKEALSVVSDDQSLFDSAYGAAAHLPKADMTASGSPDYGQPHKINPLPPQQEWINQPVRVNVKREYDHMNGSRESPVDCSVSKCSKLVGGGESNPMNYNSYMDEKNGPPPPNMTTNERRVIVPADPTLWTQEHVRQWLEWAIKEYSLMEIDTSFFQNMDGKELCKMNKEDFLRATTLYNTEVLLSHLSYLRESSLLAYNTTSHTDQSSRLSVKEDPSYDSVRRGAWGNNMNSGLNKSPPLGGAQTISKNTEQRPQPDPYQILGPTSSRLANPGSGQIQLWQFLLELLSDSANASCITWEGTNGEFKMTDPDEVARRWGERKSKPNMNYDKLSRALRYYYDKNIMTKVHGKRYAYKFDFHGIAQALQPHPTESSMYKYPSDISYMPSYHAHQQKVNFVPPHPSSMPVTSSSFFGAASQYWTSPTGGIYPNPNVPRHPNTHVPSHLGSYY
Particulars: protein: recombinant; tags: N-terminal GST; dsDNA, one strand shown. An outline of the steps: (§1)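 Sequencing on an Illumina NextSeq500 followed washing, crosslinking with 0.1% formaldehyde, proximity ligation (BsaI/T4 ligase, 1 h, 37 °C) and PCR amplification of pools that had been incubated for 30 min at room temperature with 200 nmole of a random double-stranded 16-mer DNA library in Tris/NaCl/DTT/glycerol buffer. Each pool held DNA-barcoded human transcription factors, expressed in yeast as GST fusions and captured on glutathione beads, plus a tag-only sample. Binding signal is a hexamer's read frequency for a factor divided by its frequency in the tag-only sample.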

The target of a further experiment is T2, ELK1 (Homo sapiens, UniProt P19419 1-428).
T2 sequence: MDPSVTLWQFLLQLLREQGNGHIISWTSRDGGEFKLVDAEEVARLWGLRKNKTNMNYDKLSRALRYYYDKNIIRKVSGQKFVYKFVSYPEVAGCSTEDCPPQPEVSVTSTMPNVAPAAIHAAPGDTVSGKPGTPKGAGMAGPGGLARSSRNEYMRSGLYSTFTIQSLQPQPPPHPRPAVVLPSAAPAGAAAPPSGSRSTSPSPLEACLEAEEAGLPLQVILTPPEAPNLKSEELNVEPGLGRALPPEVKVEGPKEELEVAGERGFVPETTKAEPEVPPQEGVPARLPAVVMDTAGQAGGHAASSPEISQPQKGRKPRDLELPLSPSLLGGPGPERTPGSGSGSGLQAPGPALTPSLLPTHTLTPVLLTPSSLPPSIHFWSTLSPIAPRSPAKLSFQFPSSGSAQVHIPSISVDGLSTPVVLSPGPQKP
Particulars: protein: recombinant; tags: N-terminal GST; dsDNA, one strand shown. An outline of the steps:
as §1

Another experiment concerns the target T3, GABPA (Homo sapiens, UniProt Q06546 1-454).
T3 sequence: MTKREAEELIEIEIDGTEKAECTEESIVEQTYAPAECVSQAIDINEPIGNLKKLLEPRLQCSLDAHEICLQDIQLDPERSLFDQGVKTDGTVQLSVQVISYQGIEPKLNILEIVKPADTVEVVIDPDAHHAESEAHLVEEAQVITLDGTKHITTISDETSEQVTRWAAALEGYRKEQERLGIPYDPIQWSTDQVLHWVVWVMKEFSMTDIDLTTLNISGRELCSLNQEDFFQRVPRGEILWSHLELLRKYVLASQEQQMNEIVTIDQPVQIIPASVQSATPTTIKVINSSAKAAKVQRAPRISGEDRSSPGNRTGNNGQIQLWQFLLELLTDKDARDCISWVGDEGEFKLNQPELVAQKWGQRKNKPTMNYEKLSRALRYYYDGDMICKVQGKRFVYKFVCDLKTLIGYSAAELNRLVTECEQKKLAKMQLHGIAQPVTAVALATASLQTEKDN
Particulars: protein: recombinant; tags: N-terminal GST; dsDNA, one strand shown. The method, boiled down:
as §1

Another experiment concerns the target T4, ERG (Homo sapiens, UniProt P11308 1-479).
T4 sequence: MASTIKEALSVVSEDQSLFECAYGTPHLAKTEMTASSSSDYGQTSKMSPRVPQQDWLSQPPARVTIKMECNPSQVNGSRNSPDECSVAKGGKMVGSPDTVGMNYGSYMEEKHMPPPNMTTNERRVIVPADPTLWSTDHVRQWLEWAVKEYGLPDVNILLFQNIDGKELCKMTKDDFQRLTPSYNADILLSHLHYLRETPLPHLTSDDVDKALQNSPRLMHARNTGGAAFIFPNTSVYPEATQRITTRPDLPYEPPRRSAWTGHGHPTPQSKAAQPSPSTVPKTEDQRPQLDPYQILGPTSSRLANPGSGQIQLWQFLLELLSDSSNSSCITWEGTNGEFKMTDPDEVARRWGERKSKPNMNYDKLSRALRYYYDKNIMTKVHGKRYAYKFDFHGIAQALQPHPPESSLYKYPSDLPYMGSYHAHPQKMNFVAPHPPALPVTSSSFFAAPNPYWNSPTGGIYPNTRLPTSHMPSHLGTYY
Particulars: protein: recombinant; tags: N-terminal GST; dsDNA, one strand shown. The method, boiled down:
as §1

The target of the next experiment is ELF1 (Homo sapiens, UniProt P32519 1-619). Particulars: protein: recombinant; tags: N-terminal GST; dsDNA, one strand shown. The method, boiled down:
as §1

The next experiment deals with T5, EHF (Homo sapiens, UniProt Q9NZC4 1-300).
T5 sequence: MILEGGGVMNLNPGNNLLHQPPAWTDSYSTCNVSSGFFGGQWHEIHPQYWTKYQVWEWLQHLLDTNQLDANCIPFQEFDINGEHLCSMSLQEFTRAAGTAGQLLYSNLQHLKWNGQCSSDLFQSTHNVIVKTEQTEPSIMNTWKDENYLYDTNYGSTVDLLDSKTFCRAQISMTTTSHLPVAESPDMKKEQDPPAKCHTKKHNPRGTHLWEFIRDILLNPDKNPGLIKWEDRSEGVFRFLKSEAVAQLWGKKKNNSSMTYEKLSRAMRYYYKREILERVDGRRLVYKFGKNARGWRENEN
Particulars: protein: recombinant; tags: N-terminal GST; dsDNA, one strand shown. The method, boiled down:
as §1

In another experiment the target is SPI1 (Homo sapiens, UniProt P17947 1-270). Particulars: protein: recombinant; tags: N-terminal GST; dsDNA, one strand shown. An outline of the steps:
as §1

The next experiment deals with SPIB (Homo sapiens, UniProt Q01892 1-262). Particulars: protein: recombinant; tags: N-terminal GST; dsDNA, one strand shown. An outline of the steps: as §1
Another experiment addresses T6, ELK3 (Homo sapiens, UniProt P41970 1-407).
T6 sequence: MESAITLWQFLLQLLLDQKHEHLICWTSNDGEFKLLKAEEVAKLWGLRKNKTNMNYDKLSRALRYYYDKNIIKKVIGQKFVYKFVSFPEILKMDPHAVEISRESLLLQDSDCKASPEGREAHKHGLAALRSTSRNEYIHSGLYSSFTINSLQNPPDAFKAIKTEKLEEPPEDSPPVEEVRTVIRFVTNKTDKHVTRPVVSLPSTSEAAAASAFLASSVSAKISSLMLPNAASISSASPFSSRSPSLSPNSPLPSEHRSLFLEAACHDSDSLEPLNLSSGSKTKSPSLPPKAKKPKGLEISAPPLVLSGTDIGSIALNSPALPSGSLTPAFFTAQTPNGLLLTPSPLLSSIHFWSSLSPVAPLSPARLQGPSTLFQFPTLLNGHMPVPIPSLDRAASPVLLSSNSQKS
Particulars: protein: recombinant; tags: N-terminal GST; dsDNA, one strand shown. An outline of the steps:
as §1

For a further experiment, the target named is T7, FEV (Homo sapiens, UniProt Q99581 1-238).
T7 sequence: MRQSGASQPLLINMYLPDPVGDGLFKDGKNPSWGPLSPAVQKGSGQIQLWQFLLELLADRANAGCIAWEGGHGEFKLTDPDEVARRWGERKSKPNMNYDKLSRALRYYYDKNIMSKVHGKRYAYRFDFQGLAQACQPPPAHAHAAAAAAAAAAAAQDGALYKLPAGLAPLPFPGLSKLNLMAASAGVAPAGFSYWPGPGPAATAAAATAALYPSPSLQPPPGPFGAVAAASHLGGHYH
Particulars: protein: recombinant; tags: N-terminal GST; dsDNA, one strand shown. An outline of the steps: as §1

The target of another experiment is ETV5 (Homo sapiens, UniProt P41161 1-510). Particulars: protein: recombinant; tags: N-terminal GST; dsDNA, one strand shown. The method, boiled down:
as §1

Another experiment deals with HSF1 (Homo sapiens, UniProt Q00613 1-529). Particulars: protein: recombinant; tags: N-terminal GST; chain copies: 3; dsDNA, one strand shown. An outline of the steps:
as §1

The target of another experiment is T8, SPIC (Homo sapiens, UniProt Q8N5J4 1-248).
T8 sequence: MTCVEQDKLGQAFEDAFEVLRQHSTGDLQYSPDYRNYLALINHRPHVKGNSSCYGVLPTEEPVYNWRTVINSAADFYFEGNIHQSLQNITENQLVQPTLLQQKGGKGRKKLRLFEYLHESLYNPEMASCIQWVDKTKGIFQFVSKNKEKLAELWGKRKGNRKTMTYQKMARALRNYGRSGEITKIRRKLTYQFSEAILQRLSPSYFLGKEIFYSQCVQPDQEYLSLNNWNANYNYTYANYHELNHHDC
Particulars: protein: recombinant; tags: N-terminal GST; dsDNA, one strand shown. The method, boiled down: as §1

The next experiment addresses ELF4 (Homo sapiens, UniProt Q99607 1-663). Particulars: protein: recombinant; tags: N-terminal GST; dsDNA, one strand shown. The method, boiled down:
as §1

The target of the next experiment is T9, ELK4 (Homo sapiens, UniProt P28324-2 1-405).
T9 sequence: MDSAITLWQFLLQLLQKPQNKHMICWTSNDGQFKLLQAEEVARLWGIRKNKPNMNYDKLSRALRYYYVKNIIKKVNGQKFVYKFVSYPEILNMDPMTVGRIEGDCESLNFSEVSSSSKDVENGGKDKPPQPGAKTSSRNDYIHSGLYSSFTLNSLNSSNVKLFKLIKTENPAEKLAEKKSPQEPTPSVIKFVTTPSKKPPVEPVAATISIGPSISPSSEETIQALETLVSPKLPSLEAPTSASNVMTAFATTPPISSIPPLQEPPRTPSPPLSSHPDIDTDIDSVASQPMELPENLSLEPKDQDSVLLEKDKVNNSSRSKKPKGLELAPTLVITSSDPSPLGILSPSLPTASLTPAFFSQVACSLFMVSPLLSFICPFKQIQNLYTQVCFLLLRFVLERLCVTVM
Particulars: protein: recombinant; tags: N-terminal GST; dsDNA, one strand shown. The method, boiled down: as §1

In a further experiment the target is T10, ETV2 (Homo sapiens, UniProt O00321 1-342).
T10 sequence: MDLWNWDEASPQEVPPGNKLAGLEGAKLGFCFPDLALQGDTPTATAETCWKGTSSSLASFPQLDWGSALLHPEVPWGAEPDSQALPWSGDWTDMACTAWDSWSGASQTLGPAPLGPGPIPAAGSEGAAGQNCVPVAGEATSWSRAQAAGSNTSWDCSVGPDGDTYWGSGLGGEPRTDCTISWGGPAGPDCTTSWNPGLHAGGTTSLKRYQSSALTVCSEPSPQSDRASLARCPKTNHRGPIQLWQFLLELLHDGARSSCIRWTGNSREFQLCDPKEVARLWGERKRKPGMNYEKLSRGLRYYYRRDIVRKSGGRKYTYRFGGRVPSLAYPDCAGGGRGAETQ
Particulars: protein: recombinant; tags: N-terminal GST; dsDNA, one strand shown. The method, boiled down:
as §1

In a further experiment the target is T11, ELF3 (Homo sapiens, UniProt P78545 1-371).
T11 sequence: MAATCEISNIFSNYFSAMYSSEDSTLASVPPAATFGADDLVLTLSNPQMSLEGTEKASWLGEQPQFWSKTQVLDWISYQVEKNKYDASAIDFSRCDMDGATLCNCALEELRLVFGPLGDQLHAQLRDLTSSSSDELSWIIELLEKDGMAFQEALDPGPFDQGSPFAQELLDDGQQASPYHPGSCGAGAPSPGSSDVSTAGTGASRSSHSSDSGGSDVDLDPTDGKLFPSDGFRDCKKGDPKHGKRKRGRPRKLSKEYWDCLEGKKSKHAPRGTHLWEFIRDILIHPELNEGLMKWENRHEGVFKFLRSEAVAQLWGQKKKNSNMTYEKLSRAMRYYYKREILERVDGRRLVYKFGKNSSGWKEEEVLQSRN
Particulars: protein: recombinant; tags: N-terminal GST; dsDNA, one strand shown. The method, boiled down: as §1

A further experiment deals with ETV1 (Homo sapiens, UniProt P50549 1-477). Particulars: protein: recombinant; tags: N-terminal GST; dsDNA, one strand shown. The method, boiled down: as §1
Chain of ETV1 (P50549 whole entry): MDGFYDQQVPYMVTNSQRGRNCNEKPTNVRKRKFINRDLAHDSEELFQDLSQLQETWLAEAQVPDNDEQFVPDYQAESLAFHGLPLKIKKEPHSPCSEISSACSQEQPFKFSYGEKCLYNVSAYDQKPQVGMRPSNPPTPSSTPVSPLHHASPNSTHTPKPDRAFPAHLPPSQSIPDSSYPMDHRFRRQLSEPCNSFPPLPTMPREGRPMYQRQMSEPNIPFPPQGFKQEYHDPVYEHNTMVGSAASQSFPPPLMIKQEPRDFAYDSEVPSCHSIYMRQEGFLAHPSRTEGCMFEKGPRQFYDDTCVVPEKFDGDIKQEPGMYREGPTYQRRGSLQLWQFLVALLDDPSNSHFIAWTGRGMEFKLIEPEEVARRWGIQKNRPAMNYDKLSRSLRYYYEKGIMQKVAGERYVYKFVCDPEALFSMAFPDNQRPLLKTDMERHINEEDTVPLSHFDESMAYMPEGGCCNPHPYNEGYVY

Chain of ETV5 (P41161 whole entry): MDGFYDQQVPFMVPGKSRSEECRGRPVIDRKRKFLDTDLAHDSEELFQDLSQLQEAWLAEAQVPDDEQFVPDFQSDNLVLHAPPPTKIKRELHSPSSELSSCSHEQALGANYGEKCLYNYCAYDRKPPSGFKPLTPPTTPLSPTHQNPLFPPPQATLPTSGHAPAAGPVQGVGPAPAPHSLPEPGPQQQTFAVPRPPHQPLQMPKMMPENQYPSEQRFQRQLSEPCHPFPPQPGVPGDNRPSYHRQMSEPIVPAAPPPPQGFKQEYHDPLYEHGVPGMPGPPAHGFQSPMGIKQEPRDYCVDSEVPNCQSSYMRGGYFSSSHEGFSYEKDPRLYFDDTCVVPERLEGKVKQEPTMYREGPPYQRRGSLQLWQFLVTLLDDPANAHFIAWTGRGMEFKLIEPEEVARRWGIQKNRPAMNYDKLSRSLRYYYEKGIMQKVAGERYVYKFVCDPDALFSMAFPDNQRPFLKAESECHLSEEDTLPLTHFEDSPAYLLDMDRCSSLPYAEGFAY
Chain of SPIB (Q01892 whole entry): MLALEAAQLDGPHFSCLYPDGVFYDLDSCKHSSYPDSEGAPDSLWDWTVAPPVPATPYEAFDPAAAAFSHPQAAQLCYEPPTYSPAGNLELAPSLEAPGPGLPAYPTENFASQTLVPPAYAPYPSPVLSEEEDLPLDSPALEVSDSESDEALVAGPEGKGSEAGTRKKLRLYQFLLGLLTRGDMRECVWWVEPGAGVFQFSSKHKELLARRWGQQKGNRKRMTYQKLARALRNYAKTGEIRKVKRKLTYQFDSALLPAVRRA
Chain of ELF4 (Q99607 whole entry): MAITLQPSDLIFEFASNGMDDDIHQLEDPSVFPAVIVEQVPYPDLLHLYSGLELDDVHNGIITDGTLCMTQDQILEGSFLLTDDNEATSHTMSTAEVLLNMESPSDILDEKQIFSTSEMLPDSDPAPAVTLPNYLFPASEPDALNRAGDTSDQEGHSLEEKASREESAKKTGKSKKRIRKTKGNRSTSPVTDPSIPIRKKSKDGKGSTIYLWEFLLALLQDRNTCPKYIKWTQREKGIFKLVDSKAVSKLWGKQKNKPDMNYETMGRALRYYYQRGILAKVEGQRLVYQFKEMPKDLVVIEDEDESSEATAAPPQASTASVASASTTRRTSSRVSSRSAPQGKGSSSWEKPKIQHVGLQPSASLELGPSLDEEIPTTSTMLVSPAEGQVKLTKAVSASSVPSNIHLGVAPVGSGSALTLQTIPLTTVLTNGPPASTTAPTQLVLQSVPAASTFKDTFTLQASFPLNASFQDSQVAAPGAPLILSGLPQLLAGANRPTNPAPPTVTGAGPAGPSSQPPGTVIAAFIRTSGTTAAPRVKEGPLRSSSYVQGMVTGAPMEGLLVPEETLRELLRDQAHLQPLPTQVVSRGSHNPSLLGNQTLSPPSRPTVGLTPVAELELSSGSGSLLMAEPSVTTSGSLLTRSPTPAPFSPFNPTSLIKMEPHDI
Chain of HSF1 (Q00613 whole entry): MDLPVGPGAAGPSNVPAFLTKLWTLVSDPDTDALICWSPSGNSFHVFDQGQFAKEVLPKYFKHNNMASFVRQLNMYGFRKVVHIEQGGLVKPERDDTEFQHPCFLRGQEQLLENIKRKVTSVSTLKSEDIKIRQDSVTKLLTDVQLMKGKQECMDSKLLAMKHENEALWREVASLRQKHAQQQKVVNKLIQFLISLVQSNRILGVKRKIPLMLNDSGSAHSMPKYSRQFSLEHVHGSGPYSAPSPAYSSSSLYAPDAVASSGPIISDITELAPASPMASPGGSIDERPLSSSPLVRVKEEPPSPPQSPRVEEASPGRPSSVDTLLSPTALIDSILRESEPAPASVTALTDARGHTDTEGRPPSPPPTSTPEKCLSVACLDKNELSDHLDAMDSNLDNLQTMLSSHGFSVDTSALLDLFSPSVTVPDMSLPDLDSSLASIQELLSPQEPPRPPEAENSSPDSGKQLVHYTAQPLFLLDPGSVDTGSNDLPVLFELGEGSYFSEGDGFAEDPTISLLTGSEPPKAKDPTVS
Chain of ELF1 (P32519 whole entry): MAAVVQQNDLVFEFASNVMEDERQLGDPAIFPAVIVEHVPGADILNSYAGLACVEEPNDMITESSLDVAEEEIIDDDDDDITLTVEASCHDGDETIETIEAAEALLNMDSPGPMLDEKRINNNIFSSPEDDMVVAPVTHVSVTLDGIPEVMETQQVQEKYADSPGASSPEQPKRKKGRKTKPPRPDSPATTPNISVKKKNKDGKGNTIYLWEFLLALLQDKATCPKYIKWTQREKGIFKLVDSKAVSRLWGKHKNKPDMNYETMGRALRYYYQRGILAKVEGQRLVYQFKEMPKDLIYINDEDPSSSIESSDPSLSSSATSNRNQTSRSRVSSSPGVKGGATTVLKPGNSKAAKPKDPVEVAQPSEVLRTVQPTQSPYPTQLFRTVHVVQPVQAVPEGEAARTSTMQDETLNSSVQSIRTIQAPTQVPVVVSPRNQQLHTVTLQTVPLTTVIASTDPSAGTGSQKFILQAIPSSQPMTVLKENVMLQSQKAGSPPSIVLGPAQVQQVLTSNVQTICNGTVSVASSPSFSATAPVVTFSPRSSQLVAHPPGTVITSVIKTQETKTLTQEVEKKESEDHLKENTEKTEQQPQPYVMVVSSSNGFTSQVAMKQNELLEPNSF

Regarding TGTCTC, the binding signal with FLI1 is 1.31 fold enrichment (6-mer frequency, TF over GST control); with ELK1 it was 1.31 fold enrichment (6-mer frequency, TF over GST control); with GABPA, 1.31 fold enrichment (6-mer frequency, TF over GST control); in the experiment with ERG, 1.23 fold enrichment (6-mer frequency, TF over GST control); in the experiment with ELF1, 1.2 fold enrichment (6-mer frequency, TF over GST control); with EHF it was 1.22 fold enrichment (6-mer frequency, TF over GST control). Besides, the binding signal was 1.29 fold enrichment (6-mer frequency, TF over GST control) in the experiment with SPI1; 1.28 fold enrichment (6-mer frequency, TF over GST control) with SPIB; 1.15 fold enrichment (6-mer frequency, TF over GST control) with ELK3; 1.22 fold enrichment (6-mer frequency, TF over GST control) with FEV; 1.33 fold enrichment (6-mer frequency, TF over GST control) with ETV5; 1.01 fold enrichment (6-mer frequency, TF over GST control) with HSF1. For the same sequence, the binding signal was 1.11 fold enrichment (6-mer frequency, TF over GST control) with SPIC; 1.36 fold enrichment (6-mer frequency, TF over GST control) in the experiment with ELF4; 1.11 fold enrichment (6-mer frequency, TF over GST control) in the experiment with ELK4; 1.26 fold enrichment (6-mer frequency, TF over GST control) with ETV2; 1.18 fold enrichment (6-mer frequency, TF over GST control) with ELF3; 1.22 fold enrichment (6-mer frequency, TF over GST control) in the experiment with ETV1.
